Data from PubChem BioAssay (EPA / NIEHS).
Activity calls are given as the source filed them. How the source made its calls: active means hit-call score of the fitted dose curve at least 0.9, where 1 is the maximum; inactive means score below 0.9.

Legend:
[1] = target: Bile acid receptor (Homo sapiens) (UniProt Q96RI1); assay: ATG_IR1_CIS: Attagene CIS-FACTORIAL HepG2 Assay for human Nuclear Receptor Subfamily 1 Group H Member 4 (NR1H4), IR1 submotif (AID 2282946); conditions: IR1 reporter transcription, actives raise or lower the signal
How it was run: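 Readout: reporter transcript levels by RT-PCR with fluorescent capillary electrophoresis, from HepG2 cells transiently transfected with multiplexed cis-regulated reporters and dosed 24 h. Gain- or loss-of-signal fitted versus DMSO negative control.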

[2] = ATG_GRE_CIS: Attagene CIS-FACTORIAL HepG2 Assay for human Glucocorticoid Response Elements (GRE) (AID 2282947); conditions: HepG2 GRE cis-reporter, Attagene multiplex mRNA; actives raise or lower the signal
How it was run: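 Cells (HepG2) bearing transfected cis-promoter reporter transcription units were treated with chemical for 24 hours. Reporter mRNA was measured via RT-PCR with capillary electrophoresis, and activity was fitted in both directions relative to DMSO.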

[3] = ATG_ISRE_CIS: Attagene CIS-FACTORIAL HepG2 Assay for human Interferon Regulatory Factor 1 (IRF1) binding to an Interferon-Stimulated Response Element (ISRE) (AID 2282948); conditions: HepG2 ISRE cis-reporter (Attagene), mRNA transcription readout; actives raise or lower the signal
How it was run: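 Endogenous transcription factor activity read as reporter transcript abundance via RT-PCR and capillary electrophoresis. HepG2 cells transiently transfected, 24 h chemical exposure. Gain or loss fitted against DMSO baseline.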

[4] = ATG_M_32_CIS: Attagene CIS-FACTORIAL HepG2 Assay for M32 Transcription Factor (Internal Marker) (AID 2282949); conditions: HepG2 Attagene cis-factorial M32 reporter, mRNA; actives raise or lower the signal;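 further: background control marker of the multiplexed CIS panel rather than a real target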
How it was run: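 HepG2 transfectants (cis-regulated reporter transcription units) dosed 24 h. Reporter mRNA by RT-PCR plus CE, analysed as gain or loss relative to DMSO.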

[5] = ATG_M_06_CIS: Attagene CIS-FACTORIAL HepG2 Assay for M06 Transcription Factor (Internal Marker) (AID 2282950); conditions: HepG2 Attagene CIS-FACTORIAL M06 internal marker reporter; actives raise or lower the signal
How it was run: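 Cells (HepG2, transiently carrying cis-driven reporter units) receive chemical for 24 h before RNA isolation. Reporter cDNA is PCR-amplified, FAM-labelled by primer extension, HpaI-digested and sized on a capillary analyser.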

[6] = target: Hypoxia-inducible factor 1-alpha (Homo sapiens) (UniProt Q16665); assay: ATG_HIF1a_CIS: Attagene CIS-FACTORIAL HepG2 Assay for human Hypoxia Inducible Factor 1 (HIF1A) (AID 2282951); conditions: HepG2 Attagene cis-factorial HIF1a reporter transcription; actives raise or lower the signal
How it was run: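 HepG2 cells transiently transfected with multiplexed cis-promoter reporter units; reporter mRNA read 24 h after dosing by RT-PCR, 6-FAM primer-extension labelling, HpaI digestion and capillary electrophoresis. Bidirectional fit versus DMSO baseline.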

[7] = target: Hepatocyte nuclear factor 6 (Homo sapiens) (UniProt Q9UBC0); assay: ATG_HNF6_CIS: Attagene CIS-FACTORIAL HepG2 Assay for human Hepatocyte Nuclear Factor 6 (HNF6) (AID 2282952); conditions: HepG2 Attagene cis-factorial HNF6 reporter transcription; actives raise or lower the signal
How it was run: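 Twenty-four-hour chemical treatment of reporter-transfected HepG2 cells precedes RNA isolation, DNase-treated reverse transcription and PCR of reporter sequences. Labelled fragments are sized by capillary electrophoresis and fitted bidirectionally versus DMSO.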

[8] = target: Heat shock factor protein 1 (Homo sapiens) (UniProt Q00613); assay: ATG_HSE_CIS: Attagene CIS-FACTORIAL HepG2 Assay for human Heat Shock Transcription Factor 1 (HSE) (AID 2282953); conditions: HepG2 HSE cis-reporter, Attagene RNA transcription; actives raise or lower the signal
How it was run: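 Liver-derived HepG2 cells carry transiently introduced multiple reporter units governed by cis promoters. Reporter RNA measured 24 h post-dose through reverse transcription, PCR amplification, fluorescent labelling and capillary electrophoresis, normalised to DMSO.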

[9] = ATG_MRE_CIS: Attagene CIS-FACTORIAL HepG2 Assay for human Metal Responsive Element (MRE) (AID 2282954); conditions: HepG2 MRE cis-reporter transcription, Attagene multiplex; actives raise or lower the signal
How it was run: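 Cells were transfected with cis-promoter reporter transcription units, then dosed for 24 h. RNA was reverse-transcribed, amplified, fluorescently labelled and resolved by capillary electrophoresis, and activity was fitted in both directions relative to DMSO.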

[10] = ATG_PBREM_CIS: Attagene CIS-FACTORIAL HepG2 Assay for human Phenobarbital-responsive Enhancer Module (PBREM) (AID 2282955); conditions: HepG2 PBREM cis-reporter, Attagene multiplexed transcription; actives raise or lower the signal
How it was run: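 HepG2 cells transiently transfected with multiple cis-regulated reporter transcription units; endogenous factor activity at the PBREM element measured as reporter mRNA 24 h after dosing, via RT-PCR and capillary electrophoresis of fluorescent fragments; bidirectional fitting versus DMSO.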

[11] = target: Paired box protein Pax-6 (Homo sapiens) (UniProt P26367); assay: ATG_Pax6_CIS: Attagene CIS-FACTORIAL HepG2 Assay for human Paired Box 6 (PAX6) (AID 2282956); conditions: HepG2 CIS-FACTORIAL PAX6 reporter transcription, RNA readout; actives raise or lower the signal
How it was run: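 Read-out is reporter transcript level, measured by RT-PCR with fluorescent primer extension and capillary electrophoresis after 24 h dosing of transfected HepG2 cells. Activity in either direction fitted relative to DMSO control.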

[12] = ATG_PXRE_CIS: Attagene CIS-FACTORIAL HepG2 Assay for human Pregnane X Receptor Element (PXRE) (AID 2282957); conditions: HepG2 Attagene CIS-FACTORIAL PXRE reporter, mRNA; actives raise or lower the signal
How it was run: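 Bidirectional activity, baselined to DMSO, derived from reporter mRNA fluorescence (RT-PCR plus capillary electrophoresis) in HepG2 cells bearing cis-promoter reporter units, 24 h exposure.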

[13] = ATG_RORE_CIS: Attagene CIS-FACTORIAL HepG2 Assay for human RAR-related Orphan Receptor Element (RORE) (AID 2282959); conditions: HepG2 Attagene cis-factorial RORE reporter, mRNA; actives raise or lower the signal
How it was run: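 HepG2 cells transiently transfected with multiple cis-element reporter transcription units, exposed to chemical for 24 h. Reporter mRNA quantified by RT-PCR, 6-FAM primer-extension labeling, HpaI digestion and capillary electrophoresis; bidirectional fit versus DMSO baseline.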

[14] = ATG_Sox_CIS: Attagene CIS-FACTORIAL HepG2 Assay for human SRY-box transcription factor (SOX) (AID 2282960); conditions: HepG2 Attagene cis-factorial SOX reporter, mRNA; actives raise or lower the signal
How it was run: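 HepG2 cells transiently transfected with cis-element-driven multiple reporter transcription units, dosed 24 h; reporter mRNA measured by RT-PCR, FAM labelling, HpaI digestion and capillary electrophoresis. Bidirectional fit versus DMSO baseline.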

[15] = target: Transcription factor Sp1 (Homo sapiens) (UniProt P08047); assay: ATG_Sp1_CIS: Attagene CIS-FACTORIAL HepG2 Assay for human Specificity Protein 1 (Sp1) (AID 2282961); conditions: HepG2 Sp1 cis-reporter transcription, actives raise or lower the signal
How it was run: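 HepG2 cells transiently transfected with multiple reporter transcription units driven by cis-regulatory elements; Sp1-responsive reporter mRNA measured 24 h after dosing by RT-PCR and capillary electrophoresis fluorescence, fitted bidirectionally against DMSO baseline.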

[16] = ATG_SREBP_CIS: Attagene CIS-FACTORIAL HepG2 Assay for human Sterol Regulatory Element Binding (SREBP) (AID 2282962); conditions: HepG2 Attagene cis-factorial SREBP reporter, mRNA; actives raise or lower the signal
How it was run: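 Endogenous SREBP activity read as cis-element-driven reporter transcript in transiently transfected HepG2, 24 h post-dosing; quantified via RT-PCR plus capillary electrophoresis of fluorescent fragments. Gain or loss of signal fitted relative to DMSO baseline.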

[17] = target: Signal transducer and activator of transcription 3 (Homo sapiens) (UniProt P40763); assay: ATG_STAT3_CIS: Attagene CIS-FACTORIAL HepG2 Assay for human Signal Transducer and Activator of Transcription 3 (STAT3) (AID 2282963); conditions: HepG2, Attagene cis-factorial STAT3 reporter transcription; actives raise or lower the signal
How it was run: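 HepG2, MRTU-transfected, 24 h dosing. RNA → RT → PCR → FAM label → HpaI → CE. Bidirectional fit vs DMSO.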

[18] = ATG_TA_CIS: Attagene CIS-FACTORIAL HepG2 Assay for human TA Basal Promoter (AID 2282964); conditions: HepG2 Attagene CIS-factorial TA basal promoter reporter; actives raise or lower the signal
How it was run: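 Background internal-marker endpoint from a 52-component HepG2 cis-reporter panel. Cells treated 24 h; reporter transcripts quantified via RT-PCR and CE fluorescence against DMSO baseline.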

[19] = ATG_TCF_b_cat_CIS: Attagene CIS-FACTORIAL HepG2 Assay for human T-Cell-Factor with beta-catenin (TCF/b-cat) (AID 2282965); conditions: HepG2 TCF/beta-catenin cis-reporter transcription, actives raise or lower the signal
How it was run: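 Using capillary electrophoresis as the read-out, labelled reporter cDNA fragments from transiently transfected HepG2 were sized and quantified. Exposure lasted 24 hours; activity in either direction was referenced to DMSO.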

[20] = ATG_PPRE_CIS: Attagene CIS-FACTORIAL HepG2 Assay for human Peroxisome Proliferator-activated Response Element (PPRE) (AID 2282958); conditions: HepG2 PPRE cis-element reporter, Attagene transcription factor profiling; actives raise or lower the signal
How it was run: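 HepG2 cells transiently transfected with multiplexed cis-element reporter units measure endogenous transcription factor activity. After 24 h compound exposure, reporter mRNA is quantified by RT-PCR, 6-FAM labeling, HpaI digestion and capillary electrophoresis; bidirectional fits are made against DMSO baseline.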

Measured: AC50

Chain of Signal transducer and activator of transcription 3 (Homo sapiens) (P40763 whole entry, looked up): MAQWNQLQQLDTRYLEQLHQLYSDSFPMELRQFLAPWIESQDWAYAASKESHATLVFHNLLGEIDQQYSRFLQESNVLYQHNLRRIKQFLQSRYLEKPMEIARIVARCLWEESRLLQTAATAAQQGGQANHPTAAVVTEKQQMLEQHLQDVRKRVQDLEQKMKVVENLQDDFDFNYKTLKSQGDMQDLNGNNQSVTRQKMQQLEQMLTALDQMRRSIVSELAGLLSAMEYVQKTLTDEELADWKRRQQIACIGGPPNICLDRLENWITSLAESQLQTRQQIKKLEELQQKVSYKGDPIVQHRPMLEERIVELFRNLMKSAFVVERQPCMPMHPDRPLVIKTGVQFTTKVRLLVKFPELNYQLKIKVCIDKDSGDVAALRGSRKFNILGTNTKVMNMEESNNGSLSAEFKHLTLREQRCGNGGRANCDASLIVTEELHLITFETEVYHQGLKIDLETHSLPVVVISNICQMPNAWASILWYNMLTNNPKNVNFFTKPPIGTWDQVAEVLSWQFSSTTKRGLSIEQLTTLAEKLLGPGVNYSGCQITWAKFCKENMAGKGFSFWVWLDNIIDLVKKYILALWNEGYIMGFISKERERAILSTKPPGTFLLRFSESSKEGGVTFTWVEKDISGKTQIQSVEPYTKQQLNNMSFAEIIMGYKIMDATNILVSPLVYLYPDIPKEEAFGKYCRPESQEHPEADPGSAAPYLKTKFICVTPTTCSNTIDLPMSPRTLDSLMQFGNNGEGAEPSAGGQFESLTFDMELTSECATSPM
Chain of Transcription factor Sp1 (Homo sapiens) (P08047 whole entry, looked up): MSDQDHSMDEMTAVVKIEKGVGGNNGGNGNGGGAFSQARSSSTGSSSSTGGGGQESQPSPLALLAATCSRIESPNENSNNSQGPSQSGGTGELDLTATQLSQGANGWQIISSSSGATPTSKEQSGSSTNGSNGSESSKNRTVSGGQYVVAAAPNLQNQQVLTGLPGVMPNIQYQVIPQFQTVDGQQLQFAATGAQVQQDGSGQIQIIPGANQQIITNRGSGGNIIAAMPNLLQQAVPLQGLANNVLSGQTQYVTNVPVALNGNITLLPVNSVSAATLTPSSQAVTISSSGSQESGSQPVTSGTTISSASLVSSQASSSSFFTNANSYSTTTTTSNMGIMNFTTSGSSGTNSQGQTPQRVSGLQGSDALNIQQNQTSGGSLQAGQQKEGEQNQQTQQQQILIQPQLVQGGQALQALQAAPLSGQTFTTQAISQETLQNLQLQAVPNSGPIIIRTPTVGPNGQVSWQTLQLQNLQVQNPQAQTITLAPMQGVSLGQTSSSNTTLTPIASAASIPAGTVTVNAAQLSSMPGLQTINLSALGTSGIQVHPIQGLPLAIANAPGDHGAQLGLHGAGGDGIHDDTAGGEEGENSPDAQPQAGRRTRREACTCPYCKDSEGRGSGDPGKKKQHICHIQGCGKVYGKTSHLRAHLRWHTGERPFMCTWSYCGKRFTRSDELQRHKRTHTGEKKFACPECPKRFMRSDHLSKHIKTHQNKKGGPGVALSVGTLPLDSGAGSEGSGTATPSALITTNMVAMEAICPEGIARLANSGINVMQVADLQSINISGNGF
Chain of Hypoxia-inducible factor 1-alpha (Homo sapiens) (Q16665 whole entry, looked up): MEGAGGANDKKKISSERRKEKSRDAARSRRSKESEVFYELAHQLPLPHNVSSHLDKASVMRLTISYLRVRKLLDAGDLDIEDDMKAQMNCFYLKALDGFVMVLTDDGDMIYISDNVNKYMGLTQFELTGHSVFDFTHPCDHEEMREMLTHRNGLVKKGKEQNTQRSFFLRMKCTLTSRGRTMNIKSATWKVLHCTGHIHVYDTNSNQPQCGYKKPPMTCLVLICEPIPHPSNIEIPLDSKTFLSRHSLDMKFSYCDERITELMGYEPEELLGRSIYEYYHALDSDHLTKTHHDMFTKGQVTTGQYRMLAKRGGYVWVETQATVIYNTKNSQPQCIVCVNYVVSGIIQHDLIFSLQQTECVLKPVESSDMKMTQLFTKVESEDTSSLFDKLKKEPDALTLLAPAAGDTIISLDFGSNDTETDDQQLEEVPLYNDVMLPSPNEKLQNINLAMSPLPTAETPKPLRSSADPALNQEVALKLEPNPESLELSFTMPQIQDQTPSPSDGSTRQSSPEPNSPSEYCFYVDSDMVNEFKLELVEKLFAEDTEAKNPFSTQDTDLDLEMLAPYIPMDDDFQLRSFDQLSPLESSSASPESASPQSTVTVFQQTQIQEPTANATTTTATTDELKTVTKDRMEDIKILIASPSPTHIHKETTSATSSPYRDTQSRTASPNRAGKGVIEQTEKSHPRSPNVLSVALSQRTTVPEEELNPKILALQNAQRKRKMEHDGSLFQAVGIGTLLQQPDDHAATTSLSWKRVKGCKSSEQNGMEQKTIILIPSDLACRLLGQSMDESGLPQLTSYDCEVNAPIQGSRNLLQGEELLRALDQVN
Chain of Paired box protein Pax-6 (Homo sapiens) (P26367 whole entry, looked up): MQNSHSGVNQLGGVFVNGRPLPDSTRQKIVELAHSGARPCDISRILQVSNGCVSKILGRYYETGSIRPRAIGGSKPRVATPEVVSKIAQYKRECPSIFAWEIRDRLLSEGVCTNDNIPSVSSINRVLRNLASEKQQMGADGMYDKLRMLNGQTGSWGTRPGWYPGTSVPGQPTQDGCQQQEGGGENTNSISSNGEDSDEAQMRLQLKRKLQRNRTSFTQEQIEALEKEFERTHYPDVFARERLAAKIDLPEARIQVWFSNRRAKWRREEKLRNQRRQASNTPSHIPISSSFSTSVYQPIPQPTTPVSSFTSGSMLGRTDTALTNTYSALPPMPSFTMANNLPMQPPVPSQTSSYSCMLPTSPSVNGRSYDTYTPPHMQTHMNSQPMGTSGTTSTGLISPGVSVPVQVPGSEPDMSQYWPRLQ
Chain of Heat shock factor protein 1 (Homo sapiens) (Q00613 whole entry, looked up): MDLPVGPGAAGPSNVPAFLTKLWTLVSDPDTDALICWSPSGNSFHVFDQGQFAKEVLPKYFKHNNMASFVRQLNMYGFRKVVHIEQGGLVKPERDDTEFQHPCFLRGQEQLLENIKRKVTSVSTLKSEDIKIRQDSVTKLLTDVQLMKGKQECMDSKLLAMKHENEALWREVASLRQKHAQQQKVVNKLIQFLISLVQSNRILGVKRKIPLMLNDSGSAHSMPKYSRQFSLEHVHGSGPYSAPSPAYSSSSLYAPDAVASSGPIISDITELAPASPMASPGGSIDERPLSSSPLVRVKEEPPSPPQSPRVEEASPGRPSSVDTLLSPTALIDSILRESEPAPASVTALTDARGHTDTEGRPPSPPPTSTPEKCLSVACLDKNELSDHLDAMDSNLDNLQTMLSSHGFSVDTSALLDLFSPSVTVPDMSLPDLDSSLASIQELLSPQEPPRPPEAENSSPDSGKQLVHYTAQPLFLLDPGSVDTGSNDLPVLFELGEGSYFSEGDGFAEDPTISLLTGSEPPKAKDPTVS
Chain of Hepatocyte nuclear factor 6 (Homo sapiens) (Q9UBC0 whole entry, looked up, the tested form may be a part): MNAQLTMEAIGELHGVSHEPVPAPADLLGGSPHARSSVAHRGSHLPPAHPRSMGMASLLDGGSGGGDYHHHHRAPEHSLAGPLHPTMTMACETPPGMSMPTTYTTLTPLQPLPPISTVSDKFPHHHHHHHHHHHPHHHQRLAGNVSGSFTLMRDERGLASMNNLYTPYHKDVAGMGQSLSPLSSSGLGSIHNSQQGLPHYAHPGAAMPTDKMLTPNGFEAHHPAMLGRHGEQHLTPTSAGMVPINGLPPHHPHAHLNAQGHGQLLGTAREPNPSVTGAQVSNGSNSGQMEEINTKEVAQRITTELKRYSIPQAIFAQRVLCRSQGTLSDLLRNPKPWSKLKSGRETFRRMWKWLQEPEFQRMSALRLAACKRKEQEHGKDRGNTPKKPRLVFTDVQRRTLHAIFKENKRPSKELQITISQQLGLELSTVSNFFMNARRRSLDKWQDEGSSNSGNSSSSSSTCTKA
Chain of Bile acid receptor (Homo sapiens) (Q96RI1 whole entry, looked up): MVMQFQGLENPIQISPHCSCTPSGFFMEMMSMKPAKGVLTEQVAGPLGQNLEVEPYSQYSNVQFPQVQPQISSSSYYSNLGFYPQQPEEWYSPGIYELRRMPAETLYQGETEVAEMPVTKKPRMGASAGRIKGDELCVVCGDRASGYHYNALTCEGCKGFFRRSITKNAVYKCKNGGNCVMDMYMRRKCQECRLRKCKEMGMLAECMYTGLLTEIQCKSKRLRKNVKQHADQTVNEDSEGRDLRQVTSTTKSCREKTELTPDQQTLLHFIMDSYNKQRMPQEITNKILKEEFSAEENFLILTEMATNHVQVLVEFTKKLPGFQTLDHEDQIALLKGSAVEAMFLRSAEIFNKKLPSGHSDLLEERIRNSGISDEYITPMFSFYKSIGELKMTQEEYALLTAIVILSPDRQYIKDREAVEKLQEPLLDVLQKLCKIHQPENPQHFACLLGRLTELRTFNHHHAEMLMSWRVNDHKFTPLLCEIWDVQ

OCC(F)(F)OC(F)(F)C(F)(F)OC(F)(F)C(F)(F)OC(F)(F)CO
inactive: [1] | [2] | [3] | [4] | [5] | [6] | [7] | [8] | [9] | [10] | [11] | [13] | [14] | [15] | [16] | [17] | [18]
active: [12] 13.9 µM | [19] 9.92 µM

CC(=O)c1ccc(-c2ccccc2)cc1
inactive: [1] | [2] | [3] | [4] | [5] | [6] | [7] | [8] | [9] | [10] | [11] | [20] | [13] | [14] | [15] | [16] | [17] | [18] | [19]
active: [12] 27.2 µM

Cc1cc(C)c(C(=O)P(=O)(c2ccccc2)c2ccccc2)c(C)c1
active: [1] 12.8 µM | [2] 57.7 µM | [4] 53.1 µM | [5] 60.7 µM | [7] 50.7 µM | [8] 62.5 µM | [9] 17.9 µM | [12] 0.199 µM | [13] 51 µM | [16] 41.1 µM | [17] 53.7 µM | [18] 45 µM
inactive: [3] | [6] | [10] | [11] | [20] | [14] | [15]

CCNc1nc(Cl)nc(NC(C)(C)C)n1
active: [12] 6.16 µM
inactive: [1] | [2] | [3] | [4] | [5] | [6] | [7] | [8] | [9] | [10] | [11] | [13] | [14] | [15] | [16] | [17] | [18]

Cn1[nH]nnc1=S
inactive: [1] | [2] | [3] | [4] | [5] | [7] | [8] | [9] | [10] | [11] | [12] | [13] | [14] | [15] | [17] | [18] | [19]
active: [6] 27 µM

COP(=O)(O)OC
active: [12] 32.8 µM
inactive: [1] | [2] | [3] | [4] | [5] | [6] | [7] | [8] | [9] | [10] | [11] | [20] | [13] | [14] | [15] | [16] | [17] | [18] | [19]

N#Cc1cc([N+](=O)[O-])ccc1N
inactive: [1] | [2] | [3] | [4] | [5] | [6] | [7] | [8] | [9] | [10] | [11] | [12] | [13] | [14] | [15] | [17] | [18] | [19]
